Drawing on the antibiotic and cytotoxicity screens of Wong et al. (2023), this text covers cytotoxicity call for 67 molecules.

Hit rate of the full screen: of about 39,000 compounds, about 3,300 (8.5%) were called active. Many of the other results were omitted from the sample, so actives are more common in it than they were.

The test concerns HepG2. As to the kind of experiment: cytotoxicity call (relative viability < 0.9). The note with it: 10 µM.
Consider `Nc1ncn([C@@H]2C[C@H](O)[C@@H](CO)O2)c(=O)n1`, for which the cytotoxicity call was “inactive”.
Turning to `C[C@@H]1CCCCO[C@H](CN(C)C(=O)Nc2cccc3ccccc23)[C@H](C)CN([C@@H](C)CO)C(=O)c2cc(NS(=O)(=O)c3ccc(F)cc3)ccc2O1`, the cytotoxicity call is “active”.
For `COCC(=O)Nc1ccc2c(c1)C(=O)N(C)C[C@@H](OC)[C@@H](C)CN(C(=O)c1ccccc1F)[C@@H](C)CO2`, the cytotoxicity call was “inactive”.
For the molecule `C=C/C=C/[C@@H]1C(=C)CN([C@@H](Cc2ccccc2)C(=O)OC)[C@H]1[C@@H](O)CCn1cc(-c2ccc(C(=O)NO)s2)nn1`, the cytotoxicity call was “inactive”.
Take `C[C@@H]1CN([C@@H](C)CO)C(=O)Cc2cc(NC(=O)Nc3ccc4c(c3)OCO4)ccc2O[C@H]1CN(C)Cc1ccc(-c2ccccc2)cc1`: the cytotoxicity call was “active”.
Next, `CCN(CC)CCNc1ccc(CO)c2sc3ccccc3c(=O)c12`: “active”; `CC(C)NC(=O)N(C)C[C@@H]1Oc2ccc(NC(=O)C3CCCCC3)cc2CC(=O)N([C@@H](C)CO)C[C@H]1C`: “inactive”; `Oc1cccc(c1)/C/1=C/2\CC/C(=C(\c3cccc(c3)O)c3ccc([nH]3)/C(=C\3/C=CC(=N3)/C(=C\3/C=CC1=N3)c1cccc(c1)O)c1cccc(c1)O)N2`: “inactive”.
Consider `CN[C@@H](C)C(=O)N[C@H]1CN(C(=O)CC(C)C)CC[C@H]2CC[C@@H](C(=O)NC(c3ccccc3)c3ccccc3)N2C1=O`, for which the cytotoxicity call was “active”.
In the case of `COc1ccc(CN(C)C[C@H]2OCCCC[C@H](C)Oc3ccc(NC(=O)Nc4ccc(OC)cc4)cc3C(=O)N([C@@H](C)CO)C[C@H]2C)cc1`, the cytotoxicity call is “active”.
Regarding `COCC(=O)N1CC[C@]2(CC1)CN([C@H](CO)c1c2c2ccc(cc2n1C)OC)C(=O)CN1CCOCC1`, the cytotoxicity call is “inactive”.
Regarding `CC(C)NC(=O)N(C)C[C@H]1Oc2c(NS(=O)(=O)c3ccc(F)cc3)cccc2C(=O)N([C@H](C)CO)C[C@@H]1C`, the cytotoxicity call is “inactive”.
Turning to `C[C@@H]1CN([C@@H](C)CO)C(=O)c2cccc(NC(=O)Nc3ccc4c(c3)OCO4)c2O[C@H]1CN(C)Cc1ccc(C(=O)Nc2ccccc2N)cc1`, the cytotoxicity call was “inactive”.
On to `C[C@@H]1CCCCO[C@@H](CN(C)C(=O)Nc2ccc(F)cc2)[C@H](C)CN([C@H](C)CO)C(=O)c2cc(NC(=O)Nc3ccccc3)ccc2O1`, for which the cytotoxicity call is “inactive”.
As for `C[C@H]1CN([C@@H](C)CO)C(=O)Cc2cc(NC(=O)Nc3ccc4c(c3)OCO4)ccc2O[C@H]1CN(C)C(=O)Nc1ccc(C(F)(F)F)cc1`, the cytotoxicity call was “active”.
Turning to `CC(C)NC(=O)N(C)C[C@H]1Oc2ccc(NC(=O)CCC(F)(F)F)cc2CC(=O)N([C@H](C)CO)C[C@H]1C`, the cytotoxicity call was “inactive”.
Take `COc1ccc(S(=O)(=O)N(C)C[C@@H]2Oc3c(NC(=O)c4cnccn4)cccc3C(=O)N([C@@H](C)CO)C[C@H]2C)cc1`: the cytotoxicity call was “inactive”.
Regarding `COc1ccc2c3c(n(c2c1)C)[C@H](CO)N(C[C@]13CCN(CC1)Cc1cccc(c1)F)C(=O)Nc1ccc(cc1)F`, the cytotoxicity call is “active”.
`COCC(=O)Nc1ccc2c(c1)C(=O)N(C)C[C@@H](OC)[C@@H](C)CN(Cc1ccccc1OC)[C@H](C)CO2`: the cytotoxicity call was “inactive”.
Take `C[C@@H]1CN([C@H](C)CO)C(=O)c2cc(NC(=O)CCC(F)(F)F)ccc2O[C@@H](C)CCCCO[C@@H]1CN(C)S(=O)(=O)c1ccc(F)cc1`: the cytotoxicity call is “inactive”.
For the molecule `Cc1noc(C)c1NC(=O)N(C)C[C@H]1OCCCC[C@@H](C)Oc2ccc(NC(=O)Nc3cccc4ccccc34)cc2C(=O)N([C@H](C)CO)C[C@@H]1C`, the cytotoxicity call was “inactive”.
As for `C[C@@H]1CCCCO[C@H](CN(C)S(=O)(=O)c2cccs2)[C@@H](C)CN([C@@H](C)CO)C(=O)c2cc(NC(=O)c3ccccc3)ccc2O1`, the cytotoxicity call was “inactive”.
In the case of `COc1ccc(S(=O)(=O)N(C)C[C@H]2OCCCC[C@H](C)Oc3ccc(NC(=O)NC4CCCCC4)cc3C(=O)N([C@@H](C)CO)C[C@H]2C)cc1`, the cytotoxicity call was “inactive”.
Next, `C[C@@H]1CN([C@H](C)CO)C(=O)c2cc(NS(=O)(=O)c3ccc(F)cc3)ccc2O[C@@H](C)CCCCO[C@@H]1CN(C)CC1CCCCC1`: “inactive”.
As to `COc1cccc(C#Cc2ccc3c(c2)O[C@@H](CN(C)C(=O)CN2CCOCC2)[C@H](C)CN([C@H](C)CO)S3(=O)=O)c1`, the cytotoxicity call is “inactive”.
Next, `Cc1ccc(-c2cnc3c(c2)C(=O)N([C@H](C)CO)C[C@H](C)[C@@H](CN(C)C(=O)Cc2cccnc2)O3)cc1`: “inactive”; `O=C(NO)c1ccc(C(=O)N/N=C/c2cccc(B(O)O)c2)cc1`: “inactive”.
On to `COc1ccc([Si](C)(C)[C@@H]2[C@@H](CC(=O)N3Cc4ccccc4C[C@H]3CO)O[C@]3(C(=O)N(Cc4ccc(N5CCOC5=O)cc4)c4ccccc43)[C@H]2C)cc1`, for which the cytotoxicity call was “inactive”.
Turning to `COc1ccc(NC(=O)N(C)C[C@H]2Oc3ccc(NC(=O)Cn4cnnn4)cc3CC(=O)N([C@@H](C)CO)C[C@@H]2C)cc1`, the cytotoxicity call was “inactive”.
Next, `CO[C@H]1CN(C)C(=O)c2ccc(NS(=O)(=O)c3cn(C)cn3)cc2OC[C@H](C)N(CC2CC2)C[C@@H]1C`: “inactive”; `CCC=CCC1=C(C)CCC1=O`: “inactive”.
With `C[C@H]1CN([C@@H](C)CO)C(=O)c2cc(NC(=O)CCCN(C)C)ccc2O[C@@H]1CN(C)Cc1ccccc1`, the cytotoxicity call was “inactive”.
As for `C[C@@H]1CN([C@H](C)CO)C(=O)c2cc(NC(=O)c3ccncc3)ccc2O[C@H]1CN(C)Cc1ccc(C(=O)O)cc1`, the cytotoxicity call was “inactive”.
Turning to `C[C@H]1CN([C@@H](C)CO)C(=O)c2cc(NC(=O)CCCN(C)C)ccc2O[C@@H]1CN(C)Cc1ccc2c(c1)OCO2`, the cytotoxicity call is “inactive”.
For the molecule `C[C@@H]1CN([C@@H](C)CO)C(=O)c2cccc(NC(=O)c3ccc(-c4nccs4)cc3)c2O[C@@H]1CN(C)Cc1ccc(C(F)(F)F)cc1`, the cytotoxicity call was “active”.
Turning to `C[C@@H]1CN([C@H](C)CO)C(=O)c2cc(C#Cc3cccc(F)c3)cnc2O[C@@H]1CN(C)CC1CCOCC1`, the cytotoxicity call is “inactive”.
To `C[C@H](CO)N1C[C@H](C)[C@@H](CN(C)Cc2ccc(Oc3ccccc3)cc2)Oc2c(NC(=O)Nc3ccccc3)cccc2C1=O` belongs “inactive”; to `C[C@H](CO)N1C[C@H](C)[C@@H](CN(C)Cc2ccc(-c3ccccc3)cc2)Oc2ccc(NC(=O)Nc3ccc(F)cc3)cc2C1=O`, “inactive”.
Consider `C/C=C(/C)C(=O)O[C@@H]1[C@H](OC(C)=O)[C@]2(CO)[C@H](O)C[C@]3(C)C(=CC[C@H]4[C@@]5(C)CC[C@H](O[C@@H]6O[C@H](C(=O)O)[C@@H](O[C@@H]7O[C@H](CO)[C@@H](O)[C@H](O)[C@H]7O)[C@H](O)[C@H]6O[C@@H]6O[C@H](CO)[C@@H](O)[C@H](O)[C@H]6O)[C@](C)(CO)[C@@H]5CC[C@]43C)[C@@H]2CC1(C)C`, for which the cytotoxicity call was “inactive”.
Turning to `Cc1ccc(S[C@]2(C(=O)NCC(C)C)CC(=O)N(C3Cc4ccccc4C3)[C@@H]2c2ccc(CO)cc2I)cc1`, the cytotoxicity call was “inactive”.
As for `O=c1cccn[nH]1`, the cytotoxicity call is “inactive”.
Consider `COCC(=O)Nc1ccc2c(c1)C(=O)N(C)[C@H]1CC[C@@H](CC(=O)NC3Cc4ccccc4C3)O[C@@H]1CO2`, for which the cytotoxicity call is “inactive”.
Turning to `CC(C)NC(=O)Nc1ccc2c(c1)C(=O)N([C@H](C)CO)C[C@@H](C)[C@@H](CN(C)S(=O)(=O)c1cn(C)cn1)OCCCC[C@H](C)O2`, the cytotoxicity call is “inactive”.
On to `C[C@@H]1CN([C@@H](C)CO)C(=O)c2cccc(NS(C)(=O)=O)c2O[C@@H]1CN(C)C(=O)Nc1ccc(C(F)(F)F)cc1`, for which the cytotoxicity call was “inactive”.
Consider `CNC[C@@H]1Oc2ccc(NC(=O)Cn3cnnn3)cc2C(=O)N([C@@H](C)CO)C[C@H]1C`, for which the cytotoxicity call was “inactive”.
Regarding `C[C@H](CO)N1C[C@H](C)[C@@H](CN(C)C(=O)C2CCCCC2)Oc2cc(C#Cc3ccncc3)ccc2S1(=O)=O`, the cytotoxicity call was “active”.
Regarding `C=CCOC(=O)O[C@H]1[C@@H](OC)O[C@H](COC(=O)NCCCCCC(=O)NO)[C@H]2OC(=O)[C@@H](Cc3cccc(Br)c3)C/C=C/C[C@H](Cc3ccccc3)C(=O)O[C@H]12`, the cytotoxicity call is “inactive”.
As for `C/C=C/c1ccc([C@@H]2[C@H](CO)N(S(=O)(=O)Cc3ccccc3)C23CN(C(=O)C2CCOCC2)C3)cc1`, the cytotoxicity call was “inactive”.
For the molecule `O=C1OCCC/C=C\[C@H]2O[C@@]34C=CCN(c5ccc6ccccc6c5)C(=O)[C@H]3N(CCCCCO)C(=O)[C@@H]4[C@@H]12`, the cytotoxicity call was “inactive”.
For the molecule `COc1ccc(Sc2ccc(N(C(=O)c3ccccc3Cl)C(=O)c3ccccc3Cl)cc2C#N)cc1`, the cytotoxicity call was “active”.
On to `O=C1N(Cc2ccccc2)Cc2ccccc2C[C@]12N=C(c1ccc(OCCCO)cc1)O[C@@H]2c1ccccc1`, for which the cytotoxicity call was “inactive”.
Regarding `C[C@@H]1CN([C@H](C)CO)C(=O)Cc2cc(NC(=O)C3CCCCC3)ccc2O[C@@H]1CN(C)Cc1ccc(-c2ccccc2)cc1`, the cytotoxicity call is “active”.
Take `C[C@H]1CN([C@@H](C)CO)C(=O)CCCn2cc(nn2)CO[C@H]1CN(C)S(=O)(=O)c1ccccc1C#N`: the cytotoxicity call is “inactive”.
Take `CO[C@H]1CN(C)C(=O)c2ccc(NC(=O)NC(C)C)cc2OC[C@H](C)N(Cc2ccc(-c3ccccn3)cc2)C[C@@H]1C`: the cytotoxicity call is “inactive”.
In the case of `O=C(Nc1cccc2cccnc12)[C@@H]1[C@H](c2cccc(Br)c2)CC(=O)N1C(=O)OCc1ccccc1`, the cytotoxicity call was “inactive”.
Next, `C[C@H]1CN([C@@H](C)CO)C(=O)Cc2cc(NC(=O)Nc3ccc(C(F)(F)F)cc3)ccc2O[C@H]1CN(C)C(=O)Nc1ccc(C(F)(F)F)cc1`: “active”.
Regarding `Cc1ccc(O)c(C(C)(C)C)c1`, the cytotoxicity call is “inactive”.
To `Clc1ccc(-c2onc3cc(-c4ccccc4)ccc23)cc1` belongs “active”; to `O=C(C[C@@H]1CC[C@H]2[C@@H](COC[C@@H](O)CN2Cc2ccccc2F)O1)N[C@H]1CCN(Cc2ccccc2)C1`, “inactive”.
Regarding `Cc1noc(C)c1NC(=O)N(C)C[C@@H]1Oc2cc(Br)ccc2S(=O)(=O)N([C@H](C)CO)C[C@@H]1C`, the cytotoxicity call was “inactive”.
Consider `C[C@@H]1CN([C@H](C)CO)C(=O)c2cccc(NC(=O)Nc3ccc(F)cc3)c2O[C@@H]1CN(C)C(=O)Nc1ccc(C(F)(F)F)cc1`, for which the cytotoxicity call is “inactive”.
With `C[C@@H]1CN([C@H](C)CO)C(=O)Cc2cc(NC(=O)CCC(F)(F)F)ccc2O[C@H]1CN(C)C(=O)Nc1ccc(C(F)(F)F)cc1`, the cytotoxicity call was “inactive”.
Turning to `COCC(=O)N1C[C@H](C)[C@@H](OC)CN(C)C(=O)c2ccc(NC(=O)c3ccc(OC)cc3)cc2OC[C@H]1C`, the cytotoxicity call was “inactive”.
With `C[C@@H]1CCCCO[C@@H](CN(C)Cc2ccc(C(=O)O)cc2)[C@H](C)CN([C@H](C)CO)C(=O)c2cc(NS(=O)(=O)c3cccs3)ccc2O1`, the cytotoxicity call was “inactive”.
For `COc1ccccc1C#Cc1ccc2c(c1)O[C@H](CN(C)Cc1cccnc1)[C@H](C)CN([C@@H](C)CO)S2(=O)=O`, the cytotoxicity call was “inactive”.
For `C[C@@H]1CN([C@H](C)CO)C(=O)Cc2cc(NC(=O)Cc3cn(C)c4ccccc34)ccc2O[C@@H]1CN(C)C(=O)Nc1cccc2ccccc12`, the cytotoxicity call is “inactive”.
For `O=C(C[C@H]1C[C@@H]2c3cc(NC(=O)c4ccc5c(c4)OCO5)ccc3O[C@@H]2[C@@H](CO)O1)NCCN1CCCCC1`, the cytotoxicity call was “inactive”.
